Screens from PubChem.
p53 PUMA act: restores mutant p53 pathway signaling in SW480 cells; 28,000 compounds, 1.5% hits; SW480 PUMA-promoter luciferase, p53 mutant reactivation; activation, % at 9.98 µM; in the data active = activation above about 52%
Myc binder: binders of human c-Myc. P01106. small molecule microarray, His-c-Myc binding, anti-His fluorescence. calls only. 17,000 compounds, 1.5% hits. AID 624141;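 active = spot fluorescence over background with P-value below 7% in all four replicate spots, showing protein binding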;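 note: score is binary with 100 for all four spots passing and 0 otherwise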
STAT3 binder: STAT3 (human) binding; Small molecule microarray, His-STAT3 binding, anti-His fluorescence; calls only; 17,000 compounds, 0.2% hits; AID 624138;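 active = compounds whose four printed spots each show fluorescence over background unusually high for their array block, chance value under 7%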
mut p53 SMM: binds human mutant p53 on microarray; AID 624136; calls only; 17,000 compounds, 0.4% hits; small molecule microarray binding, anti-GST fluorescence;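 active = compounds whose four printed spots each glow above background more than chance allows, each with a p-value under 7%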
NFkB binder: NF-kappa-B p105 (human) binding; calls only; 17,000 compounds, 1.3% hits; AID 624139; Small molecule microarray, anti-His fluorescence binding;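 active = spot fluorescence over background significantly raised, with a chance value under 7% in all four replicate spots of the compound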;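 note: probe protein is his-tagged human p50 processed subunit at 1 µg/ml; raw spot fluorescence signals with no normalization applied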
* hit, by the source's call; i = inactive; · = no result shown; + = active, no number. In the library only some 2.6% were active in any assay of this set; here they are far more common.

SMILES	p53 PUMA act	Myc binder	STAT3 binder	mut p53 SMM	NFkB binder
CC1(C)O[C@H]2CC(=O)OC[C@@]23[C@H]1CC(=O)[C@@]1(C)C2=CC(=O)O[C@@H](c4ccoc4)[C@]2(C)CC[C@@H]13	-4.9	+	i	i	+
Cc1ccccc1NC(=O)CSC1CC(=O)N(c2ccccc2)C1=O (stereo unspecified)	0.7	i	i	i	i
Cc1ccc(-c2nnc(SCC(=O)c3cccc([N+](=O)[O-])c3)n2C)cc1	1.5	i	i	+	i
Cc1noc(C)c1S(=O)(=O)N(C)C[C@@H]1OCCCC[C@@H](C)Oc2ccc(N(C)C)cc2C(=O)N([C@@H](C)CO)C[C@@H]1C	-1.6	i	i	i	i
C=CCNC(=O)[C@@H]1[C@H]2C(=O)O[C@H](c3ccccc3)[C@H](c3ccccc3)N2[C@H](c2ccccc2OCCO)[C@@]12C(=O)Nc1ccc(C#Cc3ccc(OC)cc3)cc12	·	i	i	i	+
COc1ccc(NC(=O)C(C)Oc2ccccc2)c([N+](=O)[O-])c1 (stereo unspecified)	86.2*	·	·	·	·
C[C@H](CO)N1C[C@H](C)[C@H](CN(C)C(=O)Nc2ccc(C(C)(C)C)cc2)OCc2cnnn2CCCC1=O	11.2	i	i	i	i
C[C@@H]1CCCCO[C@H](CN(C)C(=O)Nc2ccccc2)[C@H](C)CN([C@@H](C)CO)C(=O)c2cc(NC(=O)Nc3ccccc3)ccc2O1	-5.5	i	i	i	i
COc1ccc(C#Cc2ccc3c(c2)[C@]2(C(=O)N3)[C@H](c3ccc(OCCO)cc3)N3[C@H](c4ccccc4)[C@H](c4ccccc4)OC(=O)[C@H]3[C@@H]2C(=O)Nc2nc3ccccc3s2)cc1	·	i	i	i	+
O=C(Nc1ccccc1)N[C@H](Cc1ccccc1)Cn1cc(CN2C(=O)COC[C@H]2c2ccccc2)nn1	·	i	i	+	i
C[C@@H]1CCCCO[C@H](CN(C)S(=O)(=O)c2ccccc2)[C@@H](C)CN([C@@H](C)CO)C(=O)c2cc(N(C)C)ccc2O1	8.0	i	i	i	+
COc1ccc(NC(=O)c2ccc(OC(C)C(=O)Nc3ccccc3C(F)(F)F)cc2)cc1Cl (stereo unspecified)	-2.0	·	·	·	·
C[C@H](CO)N1C[C@H](C)[C@H](CN(C)C(=O)Nc2ccc(C(F)(F)F)cc2)Oc2ccc(NS(=O)(=O)c3cn(C)cn3)cc2C1=O	3.2	·	·	·	·
C[C@H]1CCCCO[C@@H](CN(C)C(=O)Nc2ccccc2)[C@@H](C)CN([C@@H](C)CO)C(=O)c2cc(NC(=O)C3CCCCC3)ccc2O1	2.1	+	i	i	i
COc1ccc(NC(=O)COc2ccccc2)c([N+](=O)[O-])c1	71.7*	·	·	·	·
C[C@H]1CCCCO[C@@H](CN(C)C(=O)CCCN(C)C)[C@@H](C)CN([C@@H](C)CO)C(=O)c2cc(NC(=O)Cc3ccccc3)ccc2O1	1.8	i	i	i	i
COC(=O)C1=CO[C@@H](O[C@@H]2O[C@H](CO)[C@@H](O)[C@H](O)[C@H]2O)[C@@H]2[C@@H]3CN4CCc5c([nH]c6ccccc56)[C@]4(C[C@H]12)O3	-12.1	i	i	i	i
C[C@@H]1CCCCO[C@H](CN(C)C(=O)Cc2ccccc2)[C@H](C)CN([C@@H](C)CO)C(=O)c2cc(NC(=O)Nc3ccc(F)cc3)ccc2O1	-38.8	i	+	i	i
C[C@H](CO)N1C[C@H](C)[C@H](CN(C)C(=O)Cc2ccccc2)OCCCC[C@H](C)Oc2ccc(NC(=O)Nc3ccc(F)cc3)cc2C1=O	-28.6	i	i	i	i
COc1ccc(NC(=O)c2ccc(OC(C)C(=O)O)cc2)cc1Cl (stereo unspecified)	8.9	i	i	i	+
CS(=O)(=O)N(CC(=O)Nc1ccc(F)c(F)c1)c1cccc(Cl)c1	6.2	·	·	·	·
C[C@H]1CN([C@@H](C)CO)C(=O)Cc2cc(NC(=O)C3CC3)ccc2O[C@@H]1CN(C)C(=O)Nc1ccc(F)cc1	0.4	i	i	i	i
CC(=O)c1ccc(NC(=O)CSc2nc3ccc(NC(=O)c4ccccc4Cl)cc3s2)cc1	80.7*	·	·	·	·
COc1ccc(C#Cc2ccc3c(c2)[C@]2(C(=O)N3)[C@H](C(=O)Nc3nc4ccccc4s3)[C@H]3C(=O)O[C@H](c4ccccc4)[C@H](c4ccccc4)N3[C@@H]2c2ccc(OCCO)cc2)cc1	·	i	i	i	i
Cc1ccc(-c2cc(C(=O)Nc3sc(C)c(-c4ccccc4)c3C(N)=O)c3ccccc3n2)o1	104.9*	·	·	·	·
COC(=O)[C@@]1(C)CC[C@]2(C(=O)O[C@@H]3O[C@H](CO)[C@@H](O)[C@H](O)[C@H]3O)CC[C@]3(C)C(=CCC4[C@@]5(C)C[C@H](O)[C@H](O[C@@H]6OC[C@@H](O)[C@H](O)[C@H]6O)[C@@](C)(CO)C5CC[C@]43C)[C@@H]2C1 (stereo partly specified)	5.9	i	i	i	i
Cc1noc(C)c1S(=O)(=O)N(C)C[C@H]1OCCCC[C@@H](C)Oc2ccc(N(C)C)cc2C(=O)N([C@@H](C)CO)C[C@@H]1C	7.0	+	+	i	+
COC(=O)c1cn(CCCNC(=O)[C@H](Cc2ccccc2)NS(=O)(=O)c2ccc(C)cc2)nn1	·	i	i	i	i
CNC[C@H]1Oc2ccc(NC(=O)Cn3cnnn3)cc2CC(=O)N([C@@H](C)CO)C[C@H]1C	-0.4	i	i	i	i
c1ccc(Cn2c(SCCN3CCOCC3)nc3ccccc32)cc1	8.0	+	i	i	i
